Assay [1] addresses Thyrotropin receptor (Homo sapiens) (UniProt P16473). The assay is described as follows: qHTS Assay for Antagonists of the Thyroid Stimulating Hormone Receptor (AID 488980). Further: series mostly up to about 58 µM; 0% is about no effect. The gist of the method: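 TSHR-transfected HEK293 cells (2000/well) in HEPES-buffered HBSS with 70 uM RO 20-1724 were stimulated with 4 nM TSH (EC80, final) in the presence of compound. cAMP was measured by HTRF competition after lysis and 30 min at RT.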
Background: Quantitative high-throughput screening tests each substance at several concentrations.

Assay [2] concerns the target D(1A) dopamine receptor (Homo sapiens) (UniProt P21728). The assay is described as follows: HTS Assay for Allosteric Agonists of the Human D1 Dopamine Receptor: Primary Screen for Agonists (AID 488981). Further: potency means the concentration at half of the fitted maximal effect. On activation: 0% is about no effect. The gist of the method: (§1)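 Tetracycline-induced HEK293 T-REx cells force-coupled to calcium signalling were incubated overnight at 30 C and dye-loaded at room temperature. Calcium flux over 180 s after compound addition flagged agonists; a further 180 s read after EC20 dopamine flagged potentiators.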

The target is the same in assay [3]. The assay is described as follows: HTS Assay for Allosteric Agonists of the Human D1 Dopamine Receptor: Primary Screen for Antagonists (AID 488983).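 Further: calcium flux response to an EC80 dopamine challenge measured with no-wash dye; nearly all actives have a fitted effect of over 65% in size.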 Further: potency means the concentration at half of the fitted maximal effect. The gist of the method:
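In this primary screen, compounds are applied to calcium-dye-loaded HEK293 T-REx cells with force-coupled D1 expression induced overnight at 30 C. An EC80 of dopamine follows the 180 s compound phase, and calcium is monitored for a further 180 s.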

Assay [4] can be described thus: Validation screen for small molecules that induce genotoxicity in human embryonic kidney (HEK293T) cells expressing luciferase-tagged ELG1 (AID 493106). Further: 0% is about no effect. The essentials:
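In this validation screen, increased ELG1-luciferase signal flags compounds causing genetic stress. HEK293T reporter cells are treated 16 hr (37 °C, 5% CO2), developed with ONE-Glo for 30 min at room temperature, and imaged on a CCD-based reader.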

For assay [5], the target named is Thyrotropin-releasing hormone receptor (Homo sapiens) (UniProt P34981). The assay is described as follows: qHTS for Small Molecule Agonists and Allosteric Enhancers of Human TRH Receptor: Validation Screen for Agonists (AID 493127;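 active means calcium activation more than 3 SD above the typical response in the agonist read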;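 further: intracellular calcium rise by fluo-8 fluorescence before TRH EC20 addition; 0% is about no effect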). To be noted: TRH receptor agonist cell assay; at 2 µM; stronger effect = higher value. The essentials: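 Kinetic fluorescence assay of agonist-induced calcium release: overnight-plated TRHR cells, room-temperature fluo-8 loading, baseline then compound addition with per-second reads.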
Chain of Thyrotropin-releasing hormone receptor (Homo sapiens) (P34981 whole entry, looked up): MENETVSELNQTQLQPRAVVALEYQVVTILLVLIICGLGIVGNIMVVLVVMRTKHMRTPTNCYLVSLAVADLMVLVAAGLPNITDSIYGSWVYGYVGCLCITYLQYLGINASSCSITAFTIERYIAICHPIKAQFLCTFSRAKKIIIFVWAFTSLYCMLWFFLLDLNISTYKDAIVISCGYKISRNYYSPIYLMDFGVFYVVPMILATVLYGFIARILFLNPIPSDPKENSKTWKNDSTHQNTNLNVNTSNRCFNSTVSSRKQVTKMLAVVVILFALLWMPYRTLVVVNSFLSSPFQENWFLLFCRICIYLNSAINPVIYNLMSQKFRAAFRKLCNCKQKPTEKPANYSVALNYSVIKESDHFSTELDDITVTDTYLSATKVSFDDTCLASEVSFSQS

Assay [6] addresses ATPase family AAA domain-containing protein 5 (Homo sapiens) (UniProt Q96QE3). The assay is described as follows: Validation screen for small molecules that inhibit ELG1-dependent DNA repair in human embryonic kidney (HEK293T) cells expressing luciferase-tagged ELG1 (AID 493107). Further: nearly all actives have a fitted effect of over 70% in size. Further: potency means the concentration at half of the fitted maximal effect. The gist of the method:
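Compounds reducing 5-fluorouridine-driven ELG1-luciferase signal in HEK293T cells were scored; exposure lasted 16 hr at 37 °C with luminescence detected via ONE-Glo.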

Assay [7] can be described thus: Nrf2 qHTS screen for inhibitors: Validation (AID 493153; active means well fitted inhibition curve with a large enough effect in the main read-out, with a control signal flat, not every such curve was filed as active; further: potency means the concentration at half of the fitted maximal effect). Particulars: Potency: luciferase luminescence; viability change: measured here: cytotoxicity max response. The essentials:
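In this counterscreened reporter format, each well gives two signals: CellTiter-Fluor fluorescence for cytotoxicity and ARE-luciferase luminescence for Nrf2 function. A549 ARE_Fluc cells in 5% FBS OPTI-MEM were exposed to compound titrations for 18-24 h.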

Assay [8] addresses D(1A) dopamine receptor (Homo sapiens) (UniProt P21728). The assay is described as follows: HTS Assay for Allosteric Agonists of the Human D1 Dopamine Receptor: Primary Screen for Potentiators (AID 488982). Further: 0% is about no effect. The gist of the method:
as §1

Inconclusive results are not listed. Active and inactive are the calls of the source. Unless noted, the call rests on the fitted dose curve; in most records, active means well fitted curve in the direction sought with a large enough effect; inconclusive means small, poorly fitted or top-dose-only effect, or another doubt; inactive means no such curve, though single readings can be large; an effect the other way counts as inactive or inconclusive.

We go through 29 molecules from PubChem BioAssay (NCATS).

Chain of Thyrotropin receptor (Homo sapiens) (P16473 whole entry, looked up): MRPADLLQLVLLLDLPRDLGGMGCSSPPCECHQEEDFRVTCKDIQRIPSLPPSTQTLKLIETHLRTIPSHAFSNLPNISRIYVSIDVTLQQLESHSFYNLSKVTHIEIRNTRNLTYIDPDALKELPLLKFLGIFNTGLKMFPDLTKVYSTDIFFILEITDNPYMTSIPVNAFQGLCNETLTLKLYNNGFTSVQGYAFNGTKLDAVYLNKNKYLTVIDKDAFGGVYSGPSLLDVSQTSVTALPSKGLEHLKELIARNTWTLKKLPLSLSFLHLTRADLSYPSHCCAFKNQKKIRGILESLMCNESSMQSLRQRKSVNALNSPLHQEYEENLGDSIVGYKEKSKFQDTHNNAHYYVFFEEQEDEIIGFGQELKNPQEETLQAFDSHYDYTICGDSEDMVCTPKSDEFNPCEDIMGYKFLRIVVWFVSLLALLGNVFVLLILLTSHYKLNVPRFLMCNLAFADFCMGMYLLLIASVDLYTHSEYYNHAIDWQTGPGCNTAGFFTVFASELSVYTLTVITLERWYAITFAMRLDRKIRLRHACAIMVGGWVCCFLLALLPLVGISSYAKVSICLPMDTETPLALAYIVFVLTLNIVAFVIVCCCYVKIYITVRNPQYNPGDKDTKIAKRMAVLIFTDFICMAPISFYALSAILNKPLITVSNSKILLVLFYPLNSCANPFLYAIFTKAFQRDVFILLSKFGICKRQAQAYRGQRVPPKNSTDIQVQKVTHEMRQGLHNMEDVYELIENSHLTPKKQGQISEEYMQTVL
Chain of ATPase family AAA domain-containing protein 5 (Homo sapiens) (Q96QE3 whole entry, looked up, the tested form may be a part): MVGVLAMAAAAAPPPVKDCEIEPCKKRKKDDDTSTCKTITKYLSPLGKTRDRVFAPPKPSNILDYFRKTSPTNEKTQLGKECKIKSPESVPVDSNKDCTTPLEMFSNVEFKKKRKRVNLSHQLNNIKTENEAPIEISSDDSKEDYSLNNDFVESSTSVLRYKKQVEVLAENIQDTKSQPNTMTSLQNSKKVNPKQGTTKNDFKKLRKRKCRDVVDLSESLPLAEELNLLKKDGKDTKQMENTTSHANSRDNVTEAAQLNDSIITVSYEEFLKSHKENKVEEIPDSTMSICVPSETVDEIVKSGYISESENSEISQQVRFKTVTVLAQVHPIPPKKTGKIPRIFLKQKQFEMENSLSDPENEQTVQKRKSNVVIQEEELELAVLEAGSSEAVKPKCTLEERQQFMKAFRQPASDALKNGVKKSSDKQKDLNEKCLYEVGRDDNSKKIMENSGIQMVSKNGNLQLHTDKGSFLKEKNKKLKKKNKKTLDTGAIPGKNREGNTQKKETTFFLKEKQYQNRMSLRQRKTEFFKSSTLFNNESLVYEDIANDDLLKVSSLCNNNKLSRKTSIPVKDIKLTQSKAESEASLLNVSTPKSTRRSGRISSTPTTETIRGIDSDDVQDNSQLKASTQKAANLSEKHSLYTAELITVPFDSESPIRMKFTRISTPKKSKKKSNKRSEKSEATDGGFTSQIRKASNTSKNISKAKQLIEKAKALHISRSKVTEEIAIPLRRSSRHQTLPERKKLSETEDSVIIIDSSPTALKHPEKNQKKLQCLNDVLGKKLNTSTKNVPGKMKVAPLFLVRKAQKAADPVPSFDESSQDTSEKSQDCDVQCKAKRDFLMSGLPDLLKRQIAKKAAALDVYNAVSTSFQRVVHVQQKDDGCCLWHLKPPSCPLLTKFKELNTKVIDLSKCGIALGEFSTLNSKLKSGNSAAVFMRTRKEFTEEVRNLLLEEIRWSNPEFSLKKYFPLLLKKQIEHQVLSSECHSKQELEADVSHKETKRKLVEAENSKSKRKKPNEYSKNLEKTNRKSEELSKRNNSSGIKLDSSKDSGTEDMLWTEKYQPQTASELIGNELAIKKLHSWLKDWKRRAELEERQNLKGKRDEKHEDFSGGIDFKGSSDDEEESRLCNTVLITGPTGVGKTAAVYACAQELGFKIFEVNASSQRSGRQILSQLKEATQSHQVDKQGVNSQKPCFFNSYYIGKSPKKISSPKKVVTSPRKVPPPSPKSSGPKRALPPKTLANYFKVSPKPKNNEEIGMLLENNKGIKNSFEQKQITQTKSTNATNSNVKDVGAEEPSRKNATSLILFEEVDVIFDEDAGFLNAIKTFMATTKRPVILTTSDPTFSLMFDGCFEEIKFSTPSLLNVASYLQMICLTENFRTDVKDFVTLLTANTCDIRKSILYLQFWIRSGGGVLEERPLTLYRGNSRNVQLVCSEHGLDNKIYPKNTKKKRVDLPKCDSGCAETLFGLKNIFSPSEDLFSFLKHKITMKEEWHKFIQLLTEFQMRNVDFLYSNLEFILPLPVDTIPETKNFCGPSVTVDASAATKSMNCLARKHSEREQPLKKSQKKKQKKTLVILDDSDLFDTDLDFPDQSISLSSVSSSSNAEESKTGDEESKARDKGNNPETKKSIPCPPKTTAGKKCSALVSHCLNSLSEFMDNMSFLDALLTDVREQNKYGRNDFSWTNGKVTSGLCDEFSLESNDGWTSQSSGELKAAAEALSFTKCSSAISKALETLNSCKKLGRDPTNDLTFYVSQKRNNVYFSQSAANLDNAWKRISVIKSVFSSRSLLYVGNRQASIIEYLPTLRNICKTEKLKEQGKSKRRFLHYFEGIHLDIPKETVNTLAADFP
Chain of D(1A) dopamine receptor (Homo sapiens) (P21728 whole entry, looked up): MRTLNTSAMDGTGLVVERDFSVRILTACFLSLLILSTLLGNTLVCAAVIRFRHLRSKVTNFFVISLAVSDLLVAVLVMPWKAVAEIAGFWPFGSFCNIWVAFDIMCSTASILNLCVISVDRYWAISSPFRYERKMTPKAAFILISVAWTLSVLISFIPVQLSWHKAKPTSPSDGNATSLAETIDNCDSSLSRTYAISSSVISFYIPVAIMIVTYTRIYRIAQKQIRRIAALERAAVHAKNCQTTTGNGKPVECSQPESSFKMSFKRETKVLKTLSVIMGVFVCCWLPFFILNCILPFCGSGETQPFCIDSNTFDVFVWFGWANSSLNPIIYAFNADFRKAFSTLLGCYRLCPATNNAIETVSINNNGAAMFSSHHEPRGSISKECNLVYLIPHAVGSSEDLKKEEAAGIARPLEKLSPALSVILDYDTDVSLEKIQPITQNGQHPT

Take `N#C/C(=C\c1ccc(O)c(O)c1)C(=O)NCCCNC(=O)/C(C#N)=C/c1ccc(O)c(O)c1`: the molecule was called inactive in assay [1]. Moreover, the Potency entry in assay [2], in assay [3] and in assay [4] was “inactive” in each case. Also, in assay [5], the activation is -0.0625% (inactive).
On to `CC1CCN=C(N)S1` (centres undefined), for which the molecule was classed as inactive in assay [1]. Further, the Potency entry in assay [2], in assay [4], in assay [6] and in assay [7] was “inactive” in each case. Also, in assay [5], the activation was -2.88% (inactive). Further, the viability change in assay [7] amounted to 9.66%.
Take `CC1=C(C(=O)O)N2C(=O)[C@@H](NC(=O)C(N)C3=CCC=CC3)[C@H]2SC1` (some centres undefined): the call in assay [1] was inactive. The Potency result in assay [2], in assay [3], in assay [4], in assay [6] and in assay [7] was “inactive” each time. Moreover, in assay [7], the viability change turned out to be 3.51%.
Turning to `CN(C)S(=O)(=O)c1ccc2c(c1)/C(=C/c1cc3c([nH]1)CCCC3)C(=O)N2`, the result in assay [1] was inactive. For the same molecule, the Potency in assay [2] was 12.6 µM (active). In addition, in assay [3], the Potency result is “inactive”. Moreover, the activation in assay [5] was 26.3% (inactive).
Consider `C[C@H](O)C(=O)C1=Nc2c(nc(N)[nH]c2=O)NC1`, for which the result in assay [1] was inactive. For the same molecule, the Potency entry in assay [8], in assay [3], in assay [4], in assay [6] and in assay [7] was “inactive” in each case. The activation in assay [5] is 1.06% (inactive). Further, the viability change in assay [7] worked out at 8.34%.
Take `Oc1cc2c(cc1O)C(c1ccccc1)CNCC2` (centres undefined): in assay [1], the outcome was inactive. The Potency entry in assay [2], in assay [4], in assay [6] and in assay [7] was “inactive” throughout. In addition, the viability change in assay [7] was -2.55%.
Take `CC(=O)/C(C)=N/O`: the call in assay [1] was inactive. Moreover, the Potency entry in assay [2], in assay [3], in assay [4] and in assay [7] was “inactive” in each case. Besides, the activation in assay [5] is 0.0625% (inactive). Moreover, the viability change in assay [7] is 20.6%.
As for `Nc1ncnc2c1c(-c1ccc(Oc3ccccc3)cc1)cn2C1CCCC1`, the molecule was called inactive in assay [1]. Also, the Potency entry in assay [2] and in assay [4] was “inactive” in each case. For the same molecule, in assay [5], the activation was -5.06% (inactive).
As to `COc1ccccc1N1CCN(CCN(C(=O)c2ccc(F)cc2)c2ccccn2)CC1`, the molecule was classed as inactive in assay [1]. The Potency result in assay [2] and in assay [4] was “inactive” in each case. The activation in assay [5] is 0.312% (inactive).
In the case of `CN1CCCC1CCOC(C)(c1ccccc1)c1ccc(Cl)cc1` (centres undefined), in assay [1], the molecule was called inactive. Also, the Potency result in assay [2], in assay [4] and in assay [7] was “inactive” in each case. The activation in assay [5] is 1.88% (inactive). Moreover, the viability change in assay [7] was -0.239%.
`CCCCCCCCCCCCCCC[C@H](O)[C@H](N)CO`: in assay [1], the call was inactive. Also, the Potency entry in assay [8], in assay [3], in assay [4], in assay [6] and in assay [7] was “inactive” in each case. Moreover, the activation in assay [5] is 1.44% (inactive). Further, the viability change in assay [7] came to 2.23%.
For the molecule `COc1cc(CNC(=O)CCCCCCC(C)C)ccc1O`, in assay [1], the result was inactive. The Potency result in assay [8], in assay [3], in assay [4], in assay [6] and in assay [7] was “inactive” in each case. For the same molecule, the activation in assay [5] is -5.38% (inactive). In assay [7], the viability change is -9.77%.
On to `CC[C@H](NC(=O)c1c(C)c(-c2ccccc2)nc2ccccc12)c1ccccc1`, for which the molecule was classed as inactive in assay [1]. Moreover, the Potency result in assay [8], in assay [3], in assay [4] and in assay [6] was “inactive” in each case.
For the molecule `O=C(O)C1CN(CCCP(=O)(O)O)CCN1` (centres undefined), the molecule was classed as inactive in assay [1]. Moreover, the Potency result in assay [8], in assay [3], in assay [4], in assay [6] and in assay [7] was “inactive” in each case. The viability change in assay [7] came out at 8.53%.
On to `CC(=O)C(C)=O`, for which the result in assay [1] was inactive. Also, the Potency entry in assay [2], in assay [4], in assay [6] and in assay [7] was “inactive” each time. Further, the viability change in assay [7] was -3.11%.
Consider `CCC(=O)N1CCN(C(=O)c2ccccc2)CC1`, for which, in assay [1], the call was inactive. In addition, the Potency entry in assay [8], in assay [3], in assay [4], in assay [6] and in assay [7] was “inactive” in each case. The viability change in assay [7] was 1.55%.
For the molecule `C=CCN1CCc2cc(O)c(O)cc2C(c2ccccc2)C1` (centres undefined), in assay [1], the molecule was classed as inactive. Moreover, the Potency result in assay [2], in assay [4], in assay [6] and in assay [7] was “inactive” throughout. Moreover, the viability change in assay [7] is -2.64%.
For `CCCCCCCCCC(=O)NC(CN1CCOCC1)[C@H](O)c1ccccc1` (some centres undefined), in assay [1], the molecule was classed as inactive. For the same molecule, the Potency result in assay [8], in assay [3], in assay [4], in assay [6] and in assay [7] was “inactive” throughout. Further, the activation in assay [5] was 0.812% (inactive). For the same molecule, the viability change in assay [7] was -4.61%.
As to `CC(C)NCC(O)COc1ccc(CC(N)=O)cc1` (centres undefined), in assay [1], the molecule was classed as inactive. Moreover, the Potency result in assay [8], in assay [3], in assay [4], in assay [6] and in assay [7] was “inactive” throughout. For the same molecule, in assay [5], the activation is 0.875% (inactive). Besides, the viability change in assay [7] was determined as 0.809%.
For the molecule `NC(=O)c1ccccc1`, the molecule was called inactive in assay [1]. For the same molecule, the Potency entry in assay [8], in assay [3], in assay [4] and in assay [6] was “inactive” each time. The activation in assay [5] is 0.25% (inactive).
Take `NC(N)=[N+]1CCc2ccccc2C1`: the call in assay [1] was inactive. The Potency entry in assay [2], in assay [4] and in assay [6] was “inactive” in each case. Moreover, the activation in assay [5] is -0.125% (inactive). For the same molecule, the Potency in assay [7] was 16.4 µM (active). In assay [7], the viability change stood at 6.22%.
Take `CCCn1c(=O)c2[nH]c(-c3ccc(S(=O)(=O)O)cc3)nc2n(CCC)c1=O`: the outcome in assay [1] was inactive. In addition, the Potency result in assay [8], in assay [3], in assay [4], in assay [6] and in assay [7] was “inactive” each time. Besides, in assay [5], the activation was 0.688% (inactive). Also, the viability change in assay [7] was -4.01%.
For the molecule `CNCCNS(=O)(=O)c1cccc2cnccc12`, the outcome in assay [1] was inactive. For the same molecule, the Potency entry in assay [8], in assay [3] and in assay [4] was “inactive” throughout. Moreover, the Potency in assay [6] is 9.2 µM (active). Besides, the activation in assay [5] is 1.44% (inactive).
Consider `CCCCCCCCCCC/C=C\C(C)(C)/C=C\CCCC(=O)O`, for which the result in assay [1] was inactive. The Potency result in assay [2], in assay [3], in assay [4], in assay [6] and in assay [7] was “inactive” in each case. The viability change in assay [7] is 3.47%.
Take `O=C1OC(=O)C2C3CCC(O3)C12` (centres undefined): the molecule was classed as inactive in assay [1]. For the same molecule, the Potency entry in assay [2], in assay [3], in assay [6] and in assay [7] was “inactive” in each case. Further, the activation in assay [5] is 0.938% (inactive). In addition, in assay [7], the viability change is -3.78%.
Take `NC1CONC1=O` (centres undefined): in assay [1], the call was inactive. Moreover, the Potency entry in assay [8], in assay [3], in assay [4], in assay [6] and in assay [7] was “inactive” in each case. The viability change in assay [7] came out at 2.91%.
Take `[N-]=[N+]=Nc1ccc(C(=O)CSC[C@H](NC(=O)CC[C@H](N)C(=O)O)C(=O)NCC(=O)O)cc1`: the outcome in assay [1] was inactive. Further, the Potency result in assay [2], in assay [4] and in assay [6] was “inactive” throughout. In assay [5], the activation is 1.12% (inactive).
Regarding `Nn1nnc2ccccc21`, in assay [1], the molecule was classed as inactive. The Potency entry in assay [8], in assay [3], in assay [4], in assay [6] and in assay [7] was “inactive” throughout. Also, the activation in assay [5] is 1.12% (inactive). In addition, the viability change in assay [7] was -0.567%.
`COc1ccccc1N1CCN(CCCCNC(=O)c2ccc3ccccc3c2)CC1`: in assay [1], the molecule was called inactive. Besides, the Potency entry in assay [8], in assay [4], in assay [6] and in assay [7] was “inactive” throughout. Also, the Potency in assay [3] was 8.91 µM (active). In assay [7], the viability change turned out to be 4.82%.
